Laboratory results as given in PubChem BioAssay AID1527 (The Scripps Research Institute Molecular Screening Center, 2009).
Hit rate of the full screen: of about 290,000 compounds, about 2,600 (0.9%) were called active. The sample holds actives, similar compounds and a random draw of the others, so the mix is not that of the screen.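 The calls were made as follows: active = inhibition above the mean of all tested compounds plus 3 SD, cutoff set per screening run (cut at about 7.5% in these data); inactive = the rest.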

Each molecule was assayed on VIM-2 metallo-beta-lactamase (Pseudomonas aeruginosa) (assay: inhibition of VIM-2 nitrocefin hydrolysis – biochemical, epi-absorbance readout, Pseudomonas aeruginosa enzyme, primary screen (AID 1527;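 also: red hydrolysis product quenches plate fluorescence so inhibitors raise well fluorescence; 0% = enzyme with DMSO and 100% = DMSO without enzyme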)). Conditions: purified VIM-2, nitrocefin hydrolysis, epi-absorbance fluorescence; at 5.6 µM; stronger effect = higher value.

Row | Structure (SMILES) | inhibition
1 | Clc1ccc(CN2CCCCCC2)cc1Cl | -2.14% (inactive)
2 | CCn1cc(S(=O)(=O)c2cccc(C)c2)c(=O)c2cc(F)c(N3CCN(C)CC3)cc21 | 12.1% (active)
3 | O=C(NCCCN1CCOCC1)c1cc2c(s1)CCC2 | -5.51% (inactive)
4 | CCC(c1nnnn1C(C)(C)C)N(Cc1cc2cccc(C)c2n2nnnc12)C1CCCC1 (centres undefined) | -3.3% (inactive)
5 | COc1ccc(C(=O)Nc2ccc(C3(C#N)CCCC3)cc2)cc1OC | -1.46% (inactive)
6 | O=C(COc1ccc2c3c(c(=O)oc2c1)CCC3)NC1CCCCC1 | -1.01% (inactive)
7 | Cc1ccc2cc(/C=N/NC(=O)[C@@H]3CCCN3)c(Cl)nc2c1 | 10.3% (active)
8 | C=CCNC(=S)NNC(=O)c1cc(Cl)ccc1OC | -5.71% (inactive)
9 | CCCc1[nH]nc2c1C(C1CC=CCC1)C(C#N)=C(N)O2 (centres undefined) | 1.47% (inactive)
10 | O=C1N=C(N2CCCC2)S/C1=C\c1cccc(Br)c1 | -0.86% (inactive)
11 | COc1ccccc1C(=O)NNC(=O)CCN1C(=O)/C(=C\c2ccccc2)SC1=S | -3.54% (inactive)
12 | OC(CN1C2=NCCCN2c2ccccc21)c1ccc(Br)cc1 (centres undefined) | -1.66% (inactive)
13 | Nc1cc(N)nc(SCc2cccc(F)c2)n1 | 3.79% (inactive)
14 | COc1ccccc1CNC(=O)C1CCN(C(=O)[C@@H]2Cc3ccccc3CN2)CC1 | -1% (inactive)
15 | CCOC(=O)c1oc2c(CN3CCN(C)CC3)c(O)ccc2c(=O)c1-c1ccc(Br)cc1 | 2.09% (inactive)
16 | COC(=O)c1ccc(NC(=O)CSc2nnc(C3CC3)n2C)cc1 | -2.19% (inactive)
17 | COc1ccc2nc(/N=C(\N)NC(=O)Nc3ccccc3)nc(C)c2c1 | -0.81% (inactive)
18 | O=C(/C=C/c1ccc2c(c1)OCCO2)c1ccc(O)cc1 | 0.15% (inactive)
19 | CCCc1ccc(OCCNC(=O)c2ccco2)cc1 | 33.4% (active)
20 | COc1ccc(/C=N/S(=O)(=O)c2ccccc2)cc1OC | 2.08% (inactive)
21 | Cc1cccc(N2C(=O)c3cccnc3C2=O)c1 | -0.49% (inactive)
22 | Cc1ccc(NC(=O)c2cccnc2C(=O)Nc2ccc(C)cc2)cc1 | -0.75% (inactive)
23 | COc1ccc(CCn2c(=N)c(C(=O)NCc3ccco3)cc3c(=O)n4cccc(C)c4nc32)cc1 | -1.42% (inactive)
24 | COc1ccccc1CCNS(=O)(=O)c1cc2c3c(c1)C(C)C(=O)N3CCC2 (centres undefined) | 1.4% (inactive)

Row | Structure (SMILES) | inhibition
25 | C=CCOc1cccc(C2NC(=O)c3ccccc3O2)c1 (centres undefined) | -2.16% (inactive)
26 | COc1ccc2c(c1OC)C(=O)N(c1ccc(O)cc1)C2 | -1.4% (inactive)
27 | CCC(=O)NCc1cc(-c2nn(C)c(=O)c3ccccc23)ccc1OC | 1.81% (inactive)
28 | CN(C)c1ccnc2sc(C(=O)c3ccccc3)c(N)c12 | -2.05% (inactive)
29 | O=C(Nc1ccc2c(c1)OCCO2)c1cnccn1 | -1.18% (inactive)
30 | COCCCNC(NC(=O)c1ccc(C)cc1)C(Cl)(Cl)Cl (centres undefined) | -1.71% (inactive)
31 | Cc1cc(OCCCN2CCN(Cc3ccccc3)CC2)ccc1[N+](=O)[O-] | 8.13% (active)
32 | Cc1cccn2c(=O)c(C=O)c(Nc3ccc(S(N)(=O)=O)cc3)nc12 | 19.5% (active)
33 | Cc1cc([N+](=O)[O-])c(-c2ccc(/C=N/n3cnnc3)o2)cc1Cl | 40.1% (active)
34 | Cc1cccnc1CC(C)NC(=O)c1cc(COc2cncc(Cl)c2)on1 (centres undefined) | -1.87% (inactive)
35 | COC(=O)c1ccccc1N=Nc1c(C)[nH][nH]c1=O | 8.28% (active)
36 | Cc1ccc(-n2c(C)cc(C(=O)CSc3nnc4ccccn34)c2C)cc1 | 1.89% (inactive)
37 | COC(=O)c1c(NC(=O)c2ccc(S(=O)(=O)N3CCOCC3)cc2)sc2c1CCN(C(C)C)C2 | 60.3% (active)
38 | COc1ccc(-c2nn3c(-c4ccccc4)nnc3s2)cc1OC | 14.4% (active)
39 | c1ccc(-c2cc(-c3nnc4sc(-c5ccccn5)nn34)[nH]n2)cc1 | 6.5% (inactive)
40 | CC1CCCCC1NC(=O)CCS(=O)(=O)c1ccc2c(c1)NC(=O)CO2 (centres undefined) | -1.17% (inactive)
41 | CCc1nc(Nc2ccc3nccnc3c2)c2oc3ccccc3c2n1 | 6.61% (inactive)
42 | O=C(N/C(=C\c1ccc([N+](=O)[O-])cc1)C(=O)N1CCCCC1)c1ccco1 | -3.79% (inactive)
43 | Cc1ccccc1N1CCN(CCCOc2ccc3c(C)cc(=O)oc3c2)CC1 | -0.43% (inactive)
44 | COC(=O)c1ccc(-c2noc(CN(Cc3ccccn3)CC3CCCO3)n2)cc1 (centres undefined) | 19.8% (active)
45 | NC(N)=Nc1nc(-c2ccccc2)c2cc(Cl)ccc2n1 | 9.54% (active)
46 | COc1cc(OC)c(NS(=O)(=O)c2cn(C)cn2)cc1Cl | -2.52% (inactive)
47 | Cn1c(=O)cc(OCCCC(=O)N2CCN(c3ccccn3)CC2)c2ccccc21 | -0.05% (inactive)
48 | C=CCc1ccc(OCCOc2cccc(/C=N/n3cnnc3)c2)c(OC)c1 | 0.81% (inactive)

Row | Structure (SMILES) | inhibition
49 | C=CCOc1cccc(C2C(C(=O)c3ccc(C)o3)=C(O)C(=O)N2CCCn2ccnc2)c1 (centres undefined) | -2.31% (inactive)
50 | CN1CCN(CCCNC(=O)c2cc3c(=O)oc4ccccc4c3s2)CC1 | 7.83% (active)
51 | O=C(NCCCN1CCOCC1)c1ccccc1NS(=O)(=O)c1ccc(Br)cc1 | -2.82% (inactive)
52 | C/C(=N\Nc1ncc(Cl)cc1Cl)c1cccs1 | -1.51% (inactive)
53 | CN(C(=O)c1cc2c(=O)n3ccccc3nc2s1)C1CCCCC1 | 3.44% (inactive)
54 | Cc1ccccc1OCCOc1ccc([N+](=O)[O-])cc1/C=N/n1cnnc1 | -0.56% (inactive)
55 | CCC(C)c1ccc(NC(=S)N2CCCC2)cc1 (centres undefined) | -4.58% (inactive)
56 | CCC(C(=O)NC1CCCCC1)N(C(=O)c1snc(C(N)=O)c1N)c1ccc(OC)cc1OC (centres undefined) | -1.99% (inactive)
57 | NC(=O)COc1ccc2c3c(c(=O)oc2c1)CCCCC3 | 7.97% (active)
58 | CCOC(=O)c1sc(NC(=S)n2cc(C)cn2)c(C(=O)OCC)c1C | -2.26% (inactive)
59 | Cc1cc(=O)oc2c(C)c(OC(C)C(=O)NC3CCN(Cc4ccccc4)CC3)ccc12 (centres undefined) | 2.37% (inactive)
60 | COc1ccc(NC(=O)C2CCC(CNS(=O)(=O)c3csc(C(N)=O)c3)CC2)cc1OC (centres undefined) | 1.07% (inactive)
61 | FC(F)(F)c1nnc2c3ccccc3c(Cl)nn12 | 4.08% (inactive)
62 | COCC(=O)N1CCc2ccc(NC(=O)c3ccccc3Cl)cc2C1 | -2.32% (inactive)
63 | CCn1c(Cc2ccc(OC)cc2)nnc1SCC(=O)Nc1ccc(N2CCOCC2)cc1 | -1.86% (inactive)
64 | Cc1nn2c3cc(N4CCOCC4)ccc3nc2c2ccccc12 | 10.9% (active)
65 | O=c1[nH]c(-c2ccccc2)c(-c2ccccc2)[nH]1 | 13.9% (active)
66 | COc1cccc(NC(=O)C2CCCN(c3ncnc4c3nc3n4CCCCC3)C2)c1 (centres undefined) | -0.06% (inactive)
67 | Cc1cc(=O)oc2c(C)c(OCC(=O)NCCc3ccc(S(N)(=O)=O)cc3)ccc12 | 10.4% (active)
68 | O=C1Nc2ccccc2/C1=C/c1ccnc2ccccc12 | 8.11% (active)
69 | Cc1ccc(Nc2c3c(nc4ccccc24)CCC3)cc1 | 5.26% (inactive)
70 | O=C(O)CCCn1c(=O)c2cccn2c2ccc(F)cc21 | -1.43% (inactive)
71 | COc1ccccc1C(=O)Nc1ccnn1C1CCN(C(=O)C(C)(C)C)CC1 | -0.24% (inactive)
72 | COc1ccc(Nc2cc(C)nc(-n3nc(C)cc3C)n2)cc1 | 12.7% (active)

Row | Structure (SMILES) | inhibition
73 | Cc1ccc2c(C)c(C(=O)N3CCN(c4ccncc4)CC3)oc2c1C | 3.45% (inactive)
74 | COCCNc1cc(NCCOC)c([N+](=O)[O-])cc1[N+](=O)[O-] | -3.48% (inactive)
75 | Cc1cc(NC(=O)/C=C/C(=O)N(c2ccccc2C)C(C(=O)NC2CCCC2)c2ccc(F)cc2)no1 (centres undefined) | 1.56% (inactive)
76 | Cc1cc(=O)oc2c1ccc1ccccc12 | 10.6% (active)
77 | COc1ccc(S(=O)(=O)NC(C)C(=O)NCc2ccncc2)cc1Cl (centres undefined) | -2.14% (inactive)
78 | CCOc1ccccc1-c1nc(CN2CCC(C(=O)N3CCOCC3)CC2)c(C)o1 | -1.39% (inactive)
79 | Cc1nccc(-c2ccc(-n3c(C)ccc3C)cc2)n1 | -2.42% (inactive)
80 | Cc1ccc(CNC(=O)c2ccc(CS(=O)Cc3cccc(Cl)c3)o2)cc1 (centres undefined) | -2.03% (inactive)
81 | O=C(CN1CCN(S(=O)(=O)c2cc(Cl)ccc2Cl)CC1)c1ccc(O)c(O)c1 | 2.29% (inactive)
82 | COc1cc(-c2nnn(CC(=O)NCc3ccccc3)n2)cc(OC)c1OC | -0.9% (inactive)
83 | CCOc1c(Br)cc(/C=C2\C(=O)N(CCC#N)N=C2C)cc1OC | 0.69% (inactive)
84 | Cc1noc(C)c1CSCC(=O)N(CCC(C)C)c1c(N)n(Cc2ccccc2)c(=O)[nH]c1=O | -3.06% (inactive)
85 | Cc1ccc(Cl)cc1-c1ccc(/C=N/n2cnnc2)o1 | 27.4% (active)
86 | COc1ccc(C(=O)/C=C/c2cccnc2)c(OC)c1 | -1.09% (inactive)
87 | CS(=O)(=O)N1CCCC(C(=O)Nc2ccccc2C(F)(F)F)C1 (centres undefined) | -0.2% (inactive)
88 | Cc1occc(=O)c1OCc1ccc(F)cc1 | -1.42% (inactive)
89 | Cc1cc(C)c2nc(-c3ccco3)cc(C(=O)O)c2c1 | -2.98% (inactive)
90 | C=CCn1c(-c2ccc3[nH]c(C)c(C)c3c2)n[nH]c1=S | 5.39% (inactive)
91 | COc1cccc(CN(C)CC2CCCN(CCc3ccc(Cl)cc3)C2)c1OC (centres undefined) | -0.31% (inactive)
92 | CSCC[C@H](NC(=O)OC(C)(C)C)C(=O)N/N=C/c1cc2ccc(C)cc2nc1Cl | 0.5% (inactive)
93 | Cn1c(=O)c2c(nc(N3CCOCC3)n2CCNC2=NCCC2)n(C)c1=O | 16% (active)
94 | O=C(NCCCc1ccccc1)C1CCC(=O)N(CCc2ccc(Cl)cc2)C1 (centres undefined) | -1.97% (inactive)
